Drawing on PubChem BioAssay (EPA / NIEHS), this text covers AC50 and outcome for seven compounds.

The structures appear in SMILES notation. Results filed as inconclusive are left out. Activity calls are given as the source filed them. The calls were made as follows, unless noted: active = hit-call score of the fitted dose curve at least 0.9, where 1 is the maximum; inconclusive = response in the unintended direction; inactive = score below 0.9.

Read-out in experiment [1]: Thyroid Hormone Responsive (THRSP), THRSP (gene 7069)
Nature of the experiment: LTEA_HepaRG_THRSP: Life Technologies and Expression Analysis (LTEA) Assay for Thyroid Hormone Responsive (THRSP) using HepaRG (AID 2283536; active = hit-call score of the fitted dose curve at least 0.9, where 1 is the maximum; inactive = score below 0.9). The following applies: mRNA level, 48 h; actives raise or lower the signal. Summed up:
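Differentiated HepaRG cells treated 48 h in serum-free induction medium with 8 half-log concentrations up to 100 uM (0.5% DMSO), duplicates. THRSP mRNA by TaqMan qRT-PCR normalised to ACTB, GAPDH, POLR2A; bidirectional fit versus DMSO.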

Read-out in experiment [2]: Cellular tumor antigen p53 (Homo sapiens) (UniProt P04637)
Nature of the experiment: LTEA_HepaRG_TP53: Life Technologies and Expression Analysis (LTEA) Assay for Tumor Protein P53 (TP53) using HepaRG (AID 2283537; active = hit-call score of the fitted dose curve at least 0.9, where 1 is the maximum; inactive = score below 0.9). The following applies: mRNA level, 48 h; actives raise or lower the signal. The method in brief: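 Read-out is TP53 transcript level by microfluidic qRT-PCR, normalised to three housekeeping genes and fitted bidirectionally against DMSO. Human HepaRG cells received compounds for 48 h, highest concentration 100 uM.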

Read-out in experiment [3]: UDP glucuronosyltransferase (UGT1A1), UGT1A1 (gene 54658)
Nature of the experiment: LTEA_HepaRG_UGT1A1: Life Technologies and Expression Analysis (LTEA) Assay for UDP glucuronosyltransferase (UGT1A1) using HepaRG (AID 2283538; active = hit-call score of the fitted dose curve at least 0.9, where 1 is the maximum; inactive = score below 0.9). The conditions noted are these: mRNA level, 48 h; actives raise or lower the signal. Summed up:
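Human liver HepaRG cultures receive test chemical for 48 h, up to 100 uM in 0.5% DMSO, with phenobarbital induction controls. UGT1A1 mRNA is measured by qRT-PCR and normalized to ACTB, GAPDH and POLR2A.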

Read-out in experiment [4]: UDP glucuronosyltransferase (UGT1A6), UGT1A6 (gene 54578)
Nature of the experiment: LTEA_HepaRG_UGT1A6: Life Technologies and Expression Analysis (LTEA) Assay for UDP glucuronosyltransferase (UGT1A6) using HepaRG (AID 2283539; active = hit-call score of the fitted dose curve at least 0.9, where 1 is the maximum; inactive = score below 0.9). The conditions noted are these: mRNA level, 48 h; actives raise or lower the signal. Summed up: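 qRT-PCR readout of UGT1A6 mRNA (normalized to ACTB/GAPDH/POLR2A) in differentiated HepaRG cells after 48 h chemical exposure; 8 concentrations, top 100 uM, half-log steps, 0.5% DMSO. Bidirectional curve fit relative to DMSO baseline.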

Read-out in experiment [5]: X-box binding protein 1 (XBP1), XBP1 (gene 7494)
Nature of the experiment: LTEA_HepaRG_XBP1: Life Technologies and Expression Analysis (LTEA) Assay for X-box binding protein 1 (XBP1) using HepaRG (AID 2283540; active = hit-call score of the fitted dose curve at least 0.9, where 1 is the maximum; inactive = score below 0.9). The following applies: mRNA level, 48 h; actives raise or lower the signal. Summed up: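 HepaRG, 48 h exposure, 8-pt half-log CRC top 100 uM, 0.5% DMSO vehicle, duplicates. Readout: TaqMan qRT-PCR of XBP1 mRNA, housekeeping-normalised (ACTB/GAPDH/POLR2A); bidirectional fit vs DMSO baseline.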

A short description of experiment [6]: LTEA_HepaRG_LDH_cytotoxicity: Cytotoxicity Assessment in the Life Technologies and Expression Analysis (LTEA) Assay (AID 2283563).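 As to AC50: LDH activity released into spent culture medium as a marker of cell death.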 Summed up: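 HepaRG (human liver line), 48 h exposure, 8-pt half-log series from 100 uM, 0.5% DMSO vehicle, duplicates. Read-out: LDH in spent medium. Positive-direction fit vs DMSO baseline.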
A short description of experiment [7]: TOX21_p53_BLA_p2_viability: Viability Assessment in the Tox21 HCT-116 p53 Agonism Beta-lactamase Assay, Phase 2 (AID 2283591).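 Also: compound exposure lasted 16 h at 37 °C; actives lower the ATP signal meaning cytotoxicity.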 The method in brief:
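HCT116 p53-bla cells, 4000/well, dosed after 5 h plating (217-fold dilution of DMSO stocks) and incubated 16 h at 37C. Viability taken as cellular ATP by CellTiter-Glo luminescence after 30 min RT; signal loss marks cytotoxicity.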

The target of experiment [8] is Cellular tumor antigen p53 (Homo sapiens) (UniProt P04637). Nature of the experiment: TOX21_p53_BLA_p2_ratio: Tox21 HCT-116 p53 Agonism Beta-lactamase Assay, Ratio, Phase 2 (AID 2283592). Summed up: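 In this cell-based reporter format, HCT116 cells were dosed with chemicals delivered from DMSO by 217-fold dilution and incubated 16 h at 37C. Emission at 460 and 530 nm after 2 h CCF4-AM loading provided the ratio, fitted upward versus DMSO.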

Experiment [9] can be described thus: TOX21_p53_BLA_p3_viability: Viability Assessment in the Tox21 HCT-116 p53 Agonism Beta-lactamase Assay, Phase 3 (AID 2283593).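 Also: cells exposed to compound for 16 h before reading.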 The method in brief:
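HCT116 cells, 4000/well, dosed 5 h after plating by pin transfer (217-fold dilution from DMSO stock) and incubated 16 h at 37C, 5% CO2. Viability read as ATP luminescence with CellTiter-Glo after 30 min at room temperature.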

Experiment [10] addresses Cellular tumor antigen p53 (Homo sapiens) (UniProt P04637). In words: TOX21_p53_BLA_p3_ratio: Tox21 HCT-116 p53 Agonism Beta-lactamase Assay, Ratio, Phase 3 (AID 2283596). Summed up: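 HCT116 p53-bla cells (4000/well) given compound in DMSO (217-fold dilution) after 5 h, incubated 16 h at 37C. CCF4-AM substrate 2 h at room temperature; 460/530 nm emission ratio, gain fitted against DMSO.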

A short description of experiment [11]: TOX21_p53_BLA_p4_viability: Viability Assessment in the Tox21 HCT-116 p53 Agonism Beta-lactamase Assay, Phase 4 (AID 2283597).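 Also: hits lower the luminescence signal meaning cytotoxicity.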 Summed up:
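We seeded HCT116 p53 reporter cells at 4000/well and waited 5 h. We then added compounds in DMSO at a 217-fold dilution and incubated for 16 h. Viability was read as CellTiter-Glo luminescence after 30 min at RT.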

Experiment [12] deals with Cellular tumor antigen p53 (Homo sapiens) (UniProt P04637). Nature of the experiment: TOX21_p53_BLA_p5_ratio: Tox21 HCT-116 p53 Agonism Beta-lactamase Assay, Ratio, Phase 5 (AID 2283599). The method in brief: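 HCT-116 p53-bla cells (4000/well) plated 5 h, dosed with compound (217-fold DMSO dilution) for 16 h at 37 C; CCF4-AM substrate 2 h at room temperature. Activity is the 460/530 nm emission ratio (405 nm excitation), fitted in gain-of-signal direction versus DMSO.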

Experiment [13] has the same target. Nature of the experiment: TOX21_p53_BLA_p4_ratio: Tox21 HCT-116 p53 Agonism Beta-lactamase Assay, Ratio, Phase 4 (AID 2283601). Summed up:
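HCT-116 p53 beta-lactamase reporter cells (4000/well) preincubated 5 h, then compound (217-fold dilution of DMSO stock) for 16 h at 37C. CCF4-AM substrate added 2 h at room temperature; 460/530 nm emission ratio fitted upward versus DMSO.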

The nature of experiment [14]: Tanguay_ZF_120hpf_MORT_legacy: (Legacy) Oregon State University Tanguay Lab 120 Hour Post-fertilization zebrafish Assay for Mortality (AID 2283633). The method in brief: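 Brightfield scoring of embryo death (binary) at 24 and 120 hpf; static exposure 6–120 hpf, 28C, sealed and foil-covered. Pronase-dechorionated 5D wild-type larvae, single embryo per well. DMSO 0.64% v/v; trimethyltin chloride 5uM positive control.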

Experiment [15] is described as follows: Tanguay_ZF_120hpf_YSE_legacy: (Legacy) Oregon State University Tanguay Lab 120 Hour Post-fertilization zebrafish Assay for Yolk Sac Edema (AID 2283634). The method in brief: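 Binary brightfield scoring of yolk sac edema at 120 hpf; DMSO baseline, gain-of-signal fitting. Dechorionated 5D larvae, one per well, static exposure 6–120 hpf, 28C, 0.64% DMSO. Dead embryos not scored.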

The nature of experiment [16]: Tanguay_ZF_120hpf_AXIS_legacy: (Legacy) Oregon State University Tanguay Lab 120 Hour Post-fertilization zebrafish Assay for Body Axis Malformation (AID 2283635).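 As to AC50: potency for an increased fraction of larvae scored with body axis malformation.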 The method in brief: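 Embryos: 5D wild-type, pronase-dechorionated 4 hpf; static exposure 6–120 hpf, 28C, sealed, dark, 1 embryo/well, 0.64% DMSO. 120 hpf axis malformation scored present/absent; dead embryos excluded. Analysed as gain of signal vs DMSO.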

Experiment [17] in a line: Tanguay_ZF_120hpf_SNOU_legacy: (Legacy) Oregon State University Tanguay Lab 120 Hour Post-fertilization zebrafish Assay for Snout Malformation (AID 2283637). Summed up: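 Dechorionated tropical 5D wild-type zebrafish embryos exposed statically from 6 to 120 hpf at 28C, one per well, in 0.64% DMSO. Snout malformation scored as present/absent by brightfield at 120 hpf; dead embryos not scored.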

Experiment [18] in a line: Tanguay_ZF_120hpf_EYE_legacy: (Legacy) Oregon State University Tanguay Lab 120 Hour Post-fertilization zebrafish Assay for Eye Malformation (AID 2283636).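 Also: binary presence or absence of eye malformation scored by brightfield in 120 hpf larvae.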 Summed up:
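Dechorionated Tropical 5D zebrafish embryos, one per well from 6 hpf, static exposure to 120 hpf at 28C, 0.64% DMSO. Eye malformation scored present/absent by brightfield; dead embryos not scored.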

Experiment [19] can be described thus: TOX21_p53_BLA_p5_viability: Viability Assessment in the Tox21 HCT-116 p53 Agonism Beta-lactamase Assay, Phase 5 (AID 2283600). The method in brief: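 Compounds, pinned from DMSO at 217-fold dilution, were left on the cells for 16 h. The viability endpoint was ATP content measured by CellTiter-Glo luminescence, where falling signal reflects cytotoxicity.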

Sequence of Cellular tumor antigen p53 (Homo sapiens) (P04637 whole entry, looked up): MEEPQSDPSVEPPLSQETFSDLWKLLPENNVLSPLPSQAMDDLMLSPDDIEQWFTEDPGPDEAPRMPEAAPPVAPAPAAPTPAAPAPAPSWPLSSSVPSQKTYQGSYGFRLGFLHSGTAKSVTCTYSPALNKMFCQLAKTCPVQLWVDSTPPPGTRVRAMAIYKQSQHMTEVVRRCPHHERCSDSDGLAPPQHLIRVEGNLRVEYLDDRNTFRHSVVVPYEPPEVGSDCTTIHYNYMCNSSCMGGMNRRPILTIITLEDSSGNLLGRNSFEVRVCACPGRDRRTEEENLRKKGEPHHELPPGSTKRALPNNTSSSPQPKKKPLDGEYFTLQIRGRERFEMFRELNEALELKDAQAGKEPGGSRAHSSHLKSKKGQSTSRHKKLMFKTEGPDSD

In the case of `COc1ccc2sc(C(=O)Nc3nnn[nH]3)c(OC(C)C)c2c1`, the AC50 (usually the midpoint of the concentration-response curve, whichever way the signal moves) in experiment [1] is 50 µM (active); in experiment [2], 38.9 µM (active); in experiment [3] it was 12.9 µM (active); in [4], 50 µM (active); in experiment [7] it was 13.2 µM (active); in experiment [9] it was 17.8 µM (active). Also, in experiment [11], the AC50 is 14.3 µM (active). The outcome in [5], in experiment [6], in [8], in experiment [10], in experiment [12] and in experiment [13] was inactive. In addition, the compound was called inactive in experiment [14], in [15], in [16] and in experiment [17].
`CC(C)CCCCCCOC(=O)c1ccc(C(=O)OCCCCCCC(C)C)c(C(=O)OCCCCCCC(C)C)c1`: the call in experiment [1], in [2], in [3], in [4], in experiment [5] and in [6] was inactive. Further, the compound was classed as inactive in experiment [7], in [9], in experiment [10], in [11], in experiment [12] and in [14]. In addition, the compound was classed as inactive in experiment [15], in experiment [16] and in experiment [17].
For `COc1cccc(-c2ccc(/C=C\CN3CCCCCC3)cc2Cl)c1`, the result in experiment [1], in experiment [2], in experiment [5], in experiment [9], in experiment [10] and in [12] was inactive. The outcome in experiment [15], in experiment [16] and in experiment [17] was inactive. The AC50 in experiment [3] is 83.4 µM (active); in [4] it was 80.4 µM (active); in experiment [6], 68.8 µM (active); in [7], 57.8 µM (active); in [8], 70.5 µM (active); in experiment [11], 52.5 µM (active). Moreover, in experiment [13], the AC50 was 73.8 µM (active).
In the case of `CCCCCCCCO`, the result in [1], in experiment [2], in experiment [3], in experiment [4], in experiment [5] and in experiment [6] was inactive. Also, the result in experiment [7], in [8], in experiment [9], in experiment [10], in experiment [13] and in experiment [15] was inactive. For the same compound, the result in [18] and in [17] was inactive.
In the case of `CCN(C(=O)c1cc(C)cc(OC[C@H](C)Nc2ccncc2)c1)C(C)C`, the AC50 was 6.4 µM (active) in experiment [1], 9.37 µM (active) in [2], 6.7 µM (active) in experiment [3] and 49.7 µM (active) in [6]. Also, the compound was called inactive in [4], in experiment [5], in experiment [7], in experiment [8], in [9] and in experiment [10]. The call in experiment [11], in experiment [12], in [19], in experiment [13], in experiment [15] and in [16] was inactive. Also, the result in experiment [18] and in [17] was inactive.
Take `CC(C)=CCC/C(C)=C/CO`: the result in experiment [1], in experiment [2], in [3], in [4], in [5] and in experiment [6] was inactive. Moreover, the call in [7], in experiment [8], in experiment [9], in [10], in experiment [11] and in experiment [12] was inactive. Also, the outcome in [13], in experiment [14], in [15] and in experiment [17] was inactive. For the same compound, the AC50 in experiment [16] was 23.6 µM (active).
With `CCn1nc(Cc2ccccc2)cc1C1CCN(C[C@H]2C[C@H](N(C)[C@@H](C(=O)O)C(C)C)C[C@@H]2c2cccc(F)c2)CC1`, the compound was called inactive in [1], in experiment [2], in experiment [3], in [4], in experiment [5] and in experiment [6]. In addition, the result in experiment [7], in experiment [9], in experiment [11], in experiment [12], in [19] and in experiment [15] was inactive. Further, the call in experiment [16] and in experiment [17] was inactive.
